Screens (PubChem)
DT40 TDP1 no CPT: qHTS for Inhibitors of human tyrosyl-DNA phosphodiesterase 1 (TDP1): qHTS in cells in absence of CPT | DT40 Tdp1-/- hTDP1 cells, no CPT, ATP luminescence, 48 h | Potency, µM (doses to about 46.2 µM), without a hit: at the highest dose activity change, negative = growth inhibition, hits mostly inhibitors | 420,000 compounds, 15% hits | AID 686978, 2013; note: potency is the fitted concentration of half-maximal effect; nearly all actives have a fitted effect of over 55% in size
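Seeded 400 DT40-hTDP1 cells/well (vehicle DMSO, no 20 nM CPT); pinned compounds; ≥48 hr at 37 °C; CellTiter-Glo luminescence as viability measure.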
IL-1B inflam inh: blocks inflammasome-driven IL-1 beta release. 360,000 compounds, 4.7% hits. THP-1 LPS/ATP IL-1B secretion, AlphaLISA, 16 h; hits give low values. activity change, % at 57.5 µM. AID 743279; in the data active = activity change below about -50%; inconclusive = mostly about -30% to -49%
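Secreted IL-1B measured by AlphaLISA bead assay after 16 h compound exposure of THP-1 cells; compounds (final up to 57.5 uM) added 1 h before LPS (250 ng/mL) and ATP (1.25 mM) stimulation; lower signal means less secretion.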
HT1080NT lethal: kills 2HG-producing HT-1080-NT fibrosarcoma cells; HT-1080-NT fibrosarcoma viability, CellTiter-Glo ATP luminescence, 48 h; Potency, µM (highest dose often 46.1 µM), inactives show at the highest dose activity, negative = less viability, most hits filed as cytotoxic; 360,000 compounds, 1.6% hits;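 note: NT is the 2HG producing partner of a matched IDH1 knockdown line; potency is the fitted concentration of half-maximal effect; 0% = DMSO-treated cells and -100% = media-only wells without cells; nearly all actives have a fitted effect of over 55% in size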
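Read-out is CellTiter-Glo luminescence after 10 minutes at room temperature, following 48 hours' compound treatment of HT-1080-NT cells (750 cells/well, RPMI, 5% FBS, 37 degrees C).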
HT1080 IDH1KD tx: kills HT-1080 cells with IDH1 knockdown. HT-1080 IDH1 knockdown viability, ATP luminescence, 48 h. Potency, µM (doses to about 46.1 µM), without a hit: at the top dose activity, negative = toxicity, usual class: cytotoxic. 360,000 compounds, 2% hits. AID 686971;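 note: potency is the fitted concentration of half-maximal effect; 0% = DMSO wells and -100% = cell-free medium wells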
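IDH1KD HT-1080 cells, 750/well, RPMI + 5% FBS; compound pinned after 2 h settling; 48 h, 37 °C; CellTiter-Glo luminescence; % activity normalised to DMSO and no-cell wells; curves fitted, classed by r2 and efficacy.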
TDP1 cell CPT: DT40-hTDP1 cell growth loss with CPT; chicken DT40 Tdp1-/-;hTDP1 cells + 20 nM CPT, ATP luminescence, 48 h; AID 686979; Potency, µM (doses to about 46.2 µM), without a hit: top-dose activity change, negative = growth inhibition, hits mostly inhibitors; 420,000 compounds, 12% hits; note: potency is the fitted concentration of half-maximal effect; nearly all actives have a fitted effect of over 55% in size
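Chicken DT40 Tdp1-/- cells stably complemented with human TDP1 were seeded at 400 cells/well in medium containing 20 nM camptothecin, exposed to pin-transferred compounds, and grown at 37 °C for at least 48 hr. Viability was read as ATP luminescence.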
ALOX12 inh: inhibitors of human 12S-lipoxygenase ALOX12; 580,000 compounds, 1.1% hits; purified 12hLO, xylenol orange hydroperoxide absorbance; P18054; Potency, µM (series often up to 108 µM), for the others: top-dose activity change, negative = inhibition, usual class: inhibitors; note: potency is the fitted concentration of half-maximal effect
Target sequence (P18054 whole entry, looked up): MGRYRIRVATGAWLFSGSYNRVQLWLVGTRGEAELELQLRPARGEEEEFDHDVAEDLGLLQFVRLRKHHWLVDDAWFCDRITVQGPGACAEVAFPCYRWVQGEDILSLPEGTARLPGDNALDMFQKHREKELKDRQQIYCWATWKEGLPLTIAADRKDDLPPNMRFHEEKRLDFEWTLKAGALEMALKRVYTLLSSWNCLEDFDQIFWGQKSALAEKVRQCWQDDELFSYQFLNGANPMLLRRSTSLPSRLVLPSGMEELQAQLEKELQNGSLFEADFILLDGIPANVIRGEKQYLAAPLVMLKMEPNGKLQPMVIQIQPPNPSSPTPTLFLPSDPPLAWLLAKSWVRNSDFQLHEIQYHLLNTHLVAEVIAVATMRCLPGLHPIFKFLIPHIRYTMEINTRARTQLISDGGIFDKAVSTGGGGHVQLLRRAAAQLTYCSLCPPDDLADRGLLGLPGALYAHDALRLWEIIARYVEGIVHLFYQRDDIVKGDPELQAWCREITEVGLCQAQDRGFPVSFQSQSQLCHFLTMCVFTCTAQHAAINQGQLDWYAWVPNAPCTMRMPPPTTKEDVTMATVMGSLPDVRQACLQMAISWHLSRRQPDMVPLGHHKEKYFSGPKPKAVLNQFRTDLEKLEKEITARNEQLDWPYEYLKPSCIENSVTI
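Purified human 12hLO (150 nM final) in 25 mM Hepes, 0.01% Triton X-100, pH 7.0 was preincubated 15 min at room temperature with compound. Then 40 uM arachidonic acid was added, 30 min. Hydroperoxide was read by Fe-XO absorbance ratio 573/405 nm.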
Numbers without * were called inactive; i = inactive; ? = inconclusive; nt = no result given; [ ] = another dose, or the depositor's remark. The full list was thinned out, with hits kept by preference. Unless noted, calls come from the whole dose curve; as a rule, active = well fitted curve in the direction sought with a large enough effect; inconclusive = small, poorly fitted or top-dose-only effect, or another doubt; inactive = no such curve, though single readings can be large; an effect the other way counts as inactive or inconclusive. Unless noted, % is set by controls: 0 for no effect and ±100 for the full control effect.

SMILES	DT40 TDP1 no CPT	IL-1B inflam inh	HT1080NT lethal	HT1080 IDH1KD tx	TDP1 cell CPT	ALOX12 inh
CC1(C(=O)NCc2cccc3ccccc23)CCN1CCc1ccccc1 (stereo not drawn)	18.4µM*	9.0	?	?	?	-6.2%
CCOc1cc(-c2ccc(OC(=O)c3ccc(OC)cc3)c(OC)c2)cc(=O)c2c(C)oc(C)c12	18.4µM*	nt	nt	nt	14.6µM*	-28.2%
CC1CCN(C(=O)c2ccc3c(Cl)c4c(nc3c2)CCCC4)CC1	?	-5.0	8.7%	0.9%	-11.5%	-0.6%
COc1cccc(NC(=O)Cn2nc(Cc3cccnc3)c3ccccc3c2=O)c1	?	?	6.0%	3.6%	-7.0%	10.8%
COc1ccc(C)cc1NC(=O)N1CCN(c2nnc(C)c3c(C)n(-c4ccccc4)nc23)CC1	-17.2%	nt	nt	nt	-2.5%	-23.9%
Cc1cc(NCc2ccco2)nc2cc(O)ccc12	?	1.1	0.0%	2.2%	?	-12.7%
O=C(NCc1ccccc1Cl)c1c2c(nc3ccccc13)C(=O)N(C1CCCCC1)C2	?	nt	nt	nt	18.4µM*	?
C=C(C)CN(CC)C(=O)CCc1cccs1	nt	nt	nt	nt	nt	0.5%
Cc1ccc2oc(-c3cccc(NC(=O)c4ccccc4[N+](=O)[O-])c3C)nc2c1	nt	nt	nt	nt	nt	-18.7%
CCCCCNCC(=O)Nc1cccc(C(=O)Nc2cccc(C(F)(F)F)c2)c1	?	-100.9*	20.6µM*	16.4µM*	?	?
CN(C)/N=C/c1c(O)ccc2ccccc12	-28.4%	-5.8	-0.8%	-6.0%	-8.4%	?
Cn1cc(CN2CCNc3cnc(Nc4ccccc4)cc3C2)cn1	nt	nt	nt	nt	nt	19.6%[176 µM]
O=C(COc1ccccc1C(=O)NCC1CCCO1)Nc1ccc(Br)cc1 (stereo not drawn)	-20.5%	-8.6	-14.7%	-19.3%	?	0.8%
Cc1c(C)n(Cc2ccccc2)c2ccc(C(=O)OCCCN(C)C)cc12	20.6µM*	-108.8*	14.6µM*	13µM*	?	-23.6%
O=[N+]([O-])c1ccc(COc2cccc(CN3CCOCC3)c2)cc1	23.1µM*	-14.7	-2.4%	4.1%	18.4µM*	0.5%
O=C(O)CC12CC3CC(C1)CC(C(=O)O)(C3)C2	nt	nt	nt	nt	nt	4.1%
COc1ccc(-c2oc3cc(O)c(OC)c(O)c3c(=O)c2OC)cc1	13µM*	48.1	?	20.6µM*	10.3µM*	8.5%
Cc1cc(C)cc(C(=O)N2CCCN(c3cc(-c4ccc(Cl)cc4)[nH]n3)CC2)c1	nt	nt	nt	nt	nt	32.5%
CCOC(=O)c1cccc(NC(=O)C2CCCN(c3nnc(C)c4c(C)n(-c5ccccc5)nc34)C2)c1 (stereo not drawn)	9.2µM*	nt	nt	nt	13µM*	-4.0%
COc1ccc(-c2csc(NC(=O)CSc3nnnn3C)n2)cc1OC	-21.8%	-22.2	11.7%	3.9%	-21.5%	7.2%
CCOCCCn1c(=NC(C)=O)c(C#N)cc2c(=O)n3cccc(C)c3nc21	?	nt	-1.2%	2.7%	7.9%	29.7%
CC(C)(C)n1nc2c(c1NC(=O)c1ccc(F)c(F)c1)CS(=O)(=O)C2	16.4µM*	i	-6.3%	0.6%	0.8%	0.0%
CC1=NN(CCC#N)C(=O)/C1=C/c1ccc(N(C)C)cc1	?	-6.6	13.0%	19.9%	9.1%	14.7%
Cc1ccc(N2CCN(C(=O)c3ccc4c(Cl)c5c(nc4c3)CCCC5)CC2)c(C)c1	-15.1%	nt	nt	nt	0.0%	-36.5%
